Results as given in PubChem BioAssay (NCATS).
Results filed as inconclusive are left out. The source made the active and inactive calls. Calls come from the whole dose curve; as a rule, active = well fitted cell-killing curve with a large enough effect; inconclusive = small, poorly fitted or top-dose-only effect, or effect the other way; inactive = flat fitted curve, though single readings scatter.

Experiment: qHTS for Inhibitors of ATXN expression: Validation of Cytotoxic Assay (AID 588349)
Conditions: cytotoxicity counter-screen for ATXN expression inhibitors, cell viability; series mostly up to 57.1 µM; activity change, negative = cytotoxicity: at the top concentration
Excerpt: Spinocerebellar ataxia type 2 (SCA2) is a multisystem neurodegenerative disease caused by a dominantly-acting mutation leading to expansion of a polyQ domain in the ataxin-2 protein (ATXN2). SCA2 patients develop progressive ataxia and later lose function in other neuronal systems. Prominent parkinsonian signs develop in some patients. Similar to many neurodegenerative disorders, no symptomatic or disease-modifying treatments are known.
The primary objective of project is to identify compounds inhibiting ATXN2 expression and to test them for efficacy in SCA2 mouse models. To this end, in a collaboration between Dr. Daniel Scoles and scientists at NCGC, a cell-based assay adapted to high-throughput screening has been developed to screen the NIH Molecular Libraries Small Molecule Repository (MLSMR). Confirmed qHTS active compounds will be tested for toxicity against the human neuron-like SH-SY5Y cell line. This line is the parental cell type used to generate the transgenic line used in the primary assay, and so should provide an isogenic control to test the inherent toxicity of qHTS actives.
NIH Chemical Genomics Center [NCGC]
NIH Molecular Libraries Probe Centers Network [MLPCN]
Assay Submitter (PI): Stefan Pulst and Daniel Scoles, University of Utah
HEK293 cultured cells will be dosed with titrated compounds and incubated for 72 hr at 37 degrees C. Toxicity will be assessed using the CellTiter Glo kit (Promega), which uses intracellular ATP concentration as a viability marker.
% is set by controls: 0 for no effect and ±100 for the full control effect; potency is the fitted concentration of half-maximal effect.

Row | SMILES | activity change, negative = cytotoxicity | Potency
1 | C[C@@H](O)[C@H]1C(=O)N2C(C(=O)O)=C(SCCN=CN)C[C@H]12 | -2.27% (inactive) | 
2 | COC(=O)[C@H]1[C@H]2C[C@@H]3c4[nH]c5cc(OC)ccc5c4CCN3C[C@H]2C[C@@H](OC(=O)c2cc(OC)c(OC)c(OC)c2)[C@@H]1OC | -0.257% (inactive) | 
3 | CN(C)[C@@H]1C(=O)C(C(N)=O)=C(O)[C@@]2(O)C(=O)C3=C(O)c4c(O)ccc(Cl)c4[C@@H](O)[C@H]3C[C@@H]12 | 0.741% (inactive) | 
4 | Cc1ccc(Cl)c(Nc2ccccc2C(=O)O)c1Cl | -16.9% (inactive) | 
5 | C[C@H](CS)C(=O)N1CCC[C@H]1C(=O)O | -11.4% (inactive) | 
6 | Cc1nc2c([nH]1)c(=O)n(C)c(=O)n2Cc1ccco1 | -6.96% (inactive) | 
7 | C[N+](C)(C)CCOC(=O)CCC(=O)OCC[N+](C)(C)C | 6.21% (inactive) | 
8 | CCCN(CCC)CCc1cccc2c1CC(=O)N2 | -17.2% (inactive) | 
9 | COc1cc2c(cc1OC)-c1cc(=Nc3c(C)cc(C)cc3C)n(C)c(=O)n1CC2 | -26.8% (inactive) | 
10 | CCN(CC)CCNC(=O)c1cc(S(C)(=O)=O)ccc1OC | 5.57% (inactive) | 
11 | Cc1ccc(=O)n(-c2ccccc2)c1 | 1.95% (inactive) | 
12 | CC(C)NCC(O)c1cc(O)cc(O)c1 (stereo not given) | -3.88% (inactive) | 
13 | COc1cc(Cc2cnc(N)nc2N)cc(OC)c1OC | 5.66% (inactive) | 
14 | CN1C[C@H](C(=O)N[C@]2(C)O[C@@]3(O)[C@@H]4CCCN4C(=O)[C@H](Cc4ccccc4)N3C2=O)C[C@@H]2c3cccc4[nH]cc(c34)C[C@H]21 | -27% (inactive) | 
15 | CCN1CCc2nc(N)oc2CC1 | -6.88% (inactive) | 
16 | CN(C)C/C=C(/c1ccc(Br)cc1)c1cccnc1 | 5.87% (inactive) | 
17 | c1cnc(N2CCN(Cc3ccc4c(c3)OCO4)CC2)nc1 | -5.82% (inactive) | 
18 | CN/C(=C\[N+](=O)[O-])NCCSCc1ccc(CN(C)C)o1 | -7.77% (inactive) | 
19 | CN(C)CC/C=C1\c2ccccc2COc2ccccc21 | -29.7% (inactive) | 
20 | C[n+]1cc2c3c(ccc2c2ccc4cc5c(cc4c21)OCO5)OCO3 |  | 3.55 µM (active)

Row | SMILES | activity change, negative = cytotoxicity | Potency
21 | O=C(CCNNC(=O)c1ccncc1)NCc1ccccc1 | -1.01% (inactive) | 
22 | NC1=NCC2c3ccccc3Cc3ccccc3N12 (stereo not given) | -21.1% (inactive) | 
23 | C[C@]12CC[C@@H]3c4ccc(O)cc4C[C@@H](CCCCCCCCCS(=O)CCCC(F)(F)C(F)(F)F)[C@H]3[C@@H]1CC[C@@H]2O (stereo not given in full) | 5.93% (inactive) | 
24 | COC(=O)C1=C(C)NC(C)=C(C(=O)OCCN(C)Cc2ccccc2)C1c1cccc([N+](=O)[O-])c1 (stereo not given) |  | 20 µM (active)
25 | CN1CCN(CC(=O)N2c3ccccc3C(=O)Nc3cccnc32)CC1 | -5.07% (inactive) | 
26 | CC(=O)OCC1=C(C(=O)O)N2C(=O)[C@@H](NC(=O)Cc3cccs3)[C@H]2SC1 | -16.5% (inactive) | 
27 | CN(C)CCN(Cc1cccs1)c1ccccn1 | -17.3% (inactive) | 
28 | O=C(O)CCCCCCCC(=O)O | -8.47% (inactive) | 
29 | Cc1nnc(SCC2=C(C(=O)O)N3C(=O)[C@@H](NC(=O)Cn4cnnn4)[C@H]3SC2)s1 | -6.27% (inactive) | 
30 | CC(N=C(NC#N)Nc1ccncc1)C(C)(C)C (stereo not given) | 6.75% (inactive) | 
31 | C[N+](C)(C)CCCCCCCCCC[N+](C)(C)C | -4.4% (inactive) | 
32 | O=C1NCN(c2ccccc2)C12CCN(CCCC(c1ccc(F)cc1)c1ccc(F)cc1)CC2 | -8% (inactive) | 
33 | CN(C)CC[C@@H](c1ccc(Br)cc1)c1ccccn1 | -8.86% (inactive) | 
34 | CC(=O)Oc1cc(C(C)C)c(OCCN(C)C)cc1C | -22.1% (inactive) | 
35 | CCCN1C[C@H](CSC)C[C@@H]2c3cccc4[nH]cc(c34)C[C@H]21 | -20.8% (inactive) | 
36 | CN1CCN(C2=Nc3ccccc3Oc3ccc(Cl)cc32)CC1 | -24.3% (inactive) | 
37 | CC(C)(Oc1ccc(CCNC(=O)c2ccc(Cl)cc2)cc1)C(=O)O | -10.8% (inactive) | 
38 | CC(C(=O)O)c1ccc(CC2CCCC2=O)cc1 (stereo not given) | -2.86% (inactive) | 
39 | CCCOc1ccccc1-c1nc2n[nH]nc2c(=O)[nH]1 | 10.2% (inactive) | 
40 | COCC(=O)O[C@]1(CCN(C)CCCc2nc3ccccc3[nH]2)CCc2cc(F)ccc2[C@@H]1C(C)C |  | 28.2 µM (active)
